# PubChem BioAssay AID1159580 (chemical genetic matrix, 2015)
# Values joined by “and” are separate entries in the source; they are usually repeats but may differ in a detail not shown here. Equal values may be shown once. In all, about 5,500 compounds went through this assay and about 2,000 (36%) were called active. Another 18% or so got no clear call; they are omitted. This is one part of the list. Unmarked numbers belong to inactive results. No stated cut-off is given here; in the data, active means normalized growth mostly below about 0.91 (no sharp cut-off); inconclusive means no clear call, values can overlap the other calls; inactive means mostly above about 0.92.
# Experiment: chemical genetic growth profiling, strain panel (AID 1159580);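 further: tested at 20 µM; growth read once vehicle control cultures reached saturation at 30 °C; 1 = growth at the plate median or of vehicle wells; lower values mean less growth of the strain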
# Conditions: S. cerevisiae deletion strains, growth OD
smiles,measurement,setting,value
COc1c2ccoc2c(OC)c2oc(=O)ccc12,normalized growth,"locus YAL013W, strain DEP1, hits give low values",0.978
same,normalized growth,"locus YAL021C, strain ccr4, hits give low values",0.94
same,normalized growth,"locus YAL026C, strain drs2, hits give low values",0.953
same,normalized growth,"locus YAL030W, strain snc1, hits give low values",0.978
same,normalized growth,"locus YBL061C, strain skt5, hits give low values",0.974
same,normalized growth,"locus YBR009C, strain hhf1, hits give low values",0.923
same,normalized growth,"locus YBR021W, strain FUR4, hits give low values",0.901
same,normalized growth,"locus YBR023C, strain chs3, hits give low values",0.888 (active)
same,normalized growth,"locus YBR171W, strain sec66, hits give low values",0.975
same,normalized growth,"locus YBR229C, strain ROT2, hits give low values",0.945
same,normalized growth,"locus YBR231C, strain swc5, hits give low values",0.966
same,normalized growth,"locus YBR279W, strain paf1, hits give low values",0.939
same,normalized growth,"locus YCL011C, strain gbp2, hits give low values",0.934
same,normalized growth,"locus YCL016C, strain dcc1, hits give low values",0.876 (active)
same,normalized growth,"locus YCL029C, strain bik1, hits give low values",0.965
same,normalized growth,"locus YCL061C, strain MRC1, hits give low values",0.944
same,normalized growth,"locus YCL069W, strain vba3, hits give low values",0.979
same,normalized growth,"locus YCR088W, strain abp1, hits give low values",0.997
same,normalized growth,"locus YDL005C, strain med2, hits give low values",0.989
same,normalized growth,"locus YDL035C, strain GPR1, hits give low values",0.929
same,normalized growth,"locus YDL040C, strain nat1, hits give low values",0.996
same,normalized growth,"locus YDL074C, strain BRE1, hits give low values",0.934
same,normalized growth,"locus YDL101C, strain DUN1, hits give low values",0.959
same,normalized growth,"locus YDL134C, strain PPH21, hits give low values",0.983
same,normalized growth,"locus YDL185W, strain tfp1, hits give low values",0.941
same,normalized growth,"locus YDL192W, strain arf1, hits give low values",0.911 (active)
same,normalized growth,"locus YDR001C, strain nth1, hits give low values",0.97
same,normalized growth,"locus YDR069C, strain doa4, hits give low values",0.982
same,normalized growth,"locus YDR101C, strain arx1, hits give low values",0.904 (active)
same,normalized growth,"locus YDR137W, strain rgp1, hits give low values",0.991
same,normalized growth,"locus YDR150W, strain NUM1, hits give low values",0.991
same,normalized growth,"locus YDR159W, strain sac3, hits give low values",1.02
same,normalized growth,"locus YDR162C, strain NBP2, hits give low values",0.884
same,normalized growth,"locus YDR195W, strain ref2",1.26 [resistant] (active)
same,normalized growth,"locus YDR297W, strain sur2, hits give low values",0.978
same,normalized growth,"locus YDR318W, strain mcm21, hits give low values",0.966
same,normalized growth,"locus YDR334W, strain swr1, hits give low values",0.938
same,normalized growth,"locus YDR335W, strain msn5, hits give low values",0.91 (active)
same,normalized growth,"locus YDR388W, hits give low values",0.966
same,normalized growth,"locus YDR392W, strain spt3, hits give low values",0.724 (active)
same,normalized growth,"locus YDR502C, strain sam2, hits give low values",0.97
same,normalized growth,"locus YEL003W, strain gim4, hits give low values",0.949
same,normalized growth,"locus YEL037C, strain rad23, hits give low values",0.976
same,normalized growth,"locus YEL061C, strain CIN8 (second series), hits give low values",0.972
same,normalized growth,"locus YEL061C, strain CIN8, hits give low values",0.977
same,normalized growth,"locus YER015W, strain faa2, hits give low values",0.912 (active)
same,normalized growth,"locus YER016W, strain bim1, hits give low values",0.99
same,normalized growth,"locus YER110C, hits give low values",0.96
same,normalized growth,"locus YER111C, strain swi4, hits give low values",0.987
same,normalized growth,"locus YER155C, strain BEM2 (second series), hits give low values",0.835 (active)
same,normalized growth,"locus YER155C, strain BEM2, hits give low values",1.01
same,normalized growth,"locus YER167W, strain BCK2, hits give low values",0.97
same,normalized growth,"locus YFR010W, strain ubp6, hits give low values",0.968
same,normalized growth,"locus YGL078C, strain dbp3, hits give low values",0.987
same,normalized growth,"locus YGL086W, strain mad1, hits give low values",0.969
same,normalized growth,"locus YGL167C, strain pmr1, hits give low values",0.964
same,normalized growth,"locus YGL173C, strain kem1, hits give low values",0.979
same,normalized growth,"locus YGL227W, strain vid30, hits give low values",0.997
same,normalized growth,"locus YGL240W, strain doc1, hits give low values",0.969
same,normalized growth,"locus YGL248W, strain PDE1, hits give low values",0.96
same,normalized growth,"locus YGL253W, strain hxk2, hits give low values",0.959
same,normalized growth,"locus YGR078C, strain PAC10, hits give low values",0.962
same,normalized growth,"locus YGR135W, strain pre9, hits give low values",0.999
same,normalized growth,"locus YGR252W, strain gcn5, hits give low values",0.91
same,normalized growth,"locus YHR013C, strain ard1, hits give low values",0.912
same,normalized growth,"locus YHR027C, strain rpn1, hits give low values",0.959
same,normalized growth,"locus YHR030C, strain SLT2, hits give low values",0.99 and 0.993
same,normalized growth,"locus YHR079C, strain IRE1 (second series), hits give low values",0.983
same,normalized growth,"locus YHR079C, strain IRE1, hits give low values",0.989
same,normalized growth,"locus YHR094C, strain hxt1, hits give low values",0.98
same,normalized growth,"locus YHR129C, strain ARP1, hits give low values",0.981
same,normalized growth,"locus YHR142W, strain chs7, hits give low values",0.882
same,normalized growth,"locus YHR200W, strain rpn10, hits give low values",0.936
same,normalized growth,"locus YIL066C, strain RNR3, hits give low values",0.946
same,normalized growth,"locus YIL073C, strain SPO22, hits give low values",0.954
same,normalized growth,"locus YIL125W, strain kgd1, hits give low values",0.984
same,normalized growth,"locus YIR030C, strain dcg1, hits give low values",0.979
same,normalized growth,"locus YJL092W, strain hpr5, hits give low values",0.964
same,normalized growth,"locus YJL095W, strain BCK1 (second series), hits give low values",0.969
same,normalized growth,"locus YJL095W, strain BCK1, hits give low values",0.913 and 0.989
same,normalized growth,"locus YJL115W, strain asf1, hits give low values",0.959
same,normalized growth,"locus YJL129C, strain trk1, hits give low values",1.02
same,normalized growth,"locus YJL134W, strain LCB3, hits give low values",0.983
same,normalized growth,"locus YJL154C, strain vps35, hits give low values",0.983
same,normalized growth,"locus YJL164C, strain tpk1, hits give low values",0.912 (active)
same,normalized growth,"locus YJL166W, strain qcr8, hits give low values",0.96
same,normalized growth,"locus YJL168C, strain set2, hits give low values",0.989
same,normalized growth,"locus YJL187C, strain SWE1 (second series), hits give low values",0.959
same,normalized growth,"locus YJL187C, strain SWE1, hits give low values",0.951
same,normalized growth,"locus YJR066W, strain TOR1, hits give low values",0.939
same,normalized growth,"locus YJR075W, strain HOC1, hits give low values",0.964
same,normalized growth,"locus YKL009W, strain mrt4, hits give low values",0.956
same,normalized growth,"locus YKL068W, hits give low values",0.996
same,normalized growth,"locus YKL085W, strain MDH1 (second series), hits give low values",0.987
same,normalized growth,"locus YKL085W, strain MDH1, hits give low values",0.987
same,normalized growth,"locus YKL160W, strain elf1, hits give low values",0.933
same,normalized growth,"locus YKL190W, strain CNB1, hits give low values",0.985
same,normalized growth,"locus YKR001C, strain vps1, hits give low values",0.905
same,normalized growth,"locus YKR026C, strain gcn3, hits give low values",0.99
same,normalized growth,"locus YKR091W, strain srl3, hits give low values",0.991
same,normalized growth,"locus YLL001W, strain dnm1, hits give low values",0.909
same,normalized growth,"locus YLL026W, hits give low values",0.979
same,normalized growth,"locus YLL041C, strain sdh2, hits give low values",0.981
same,normalized growth,"locus YLR027C, strain aat2, hits give low values",0.975
same,normalized growth,"locus YLR039C, strain RIC1, hits give low values",0.964
same,normalized growth,"locus YLR058C, strain SHM2, hits give low values",0.959
same,normalized growth,"locus YLR102C, strain apc9, hits give low values",0.979
same,normalized growth,"locus YLR113W, strain HOG1, hits give low values",1.05
same,normalized growth,"locus YLR221C, strain rsa3, hits give low values",0.983
same,normalized growth,"locus YLR258W, strain gsy2, hits give low values",0.907 (active)
same,normalized growth,"locus YLR262C, strain YPT6 (second series), hits give low values",0.969
same,normalized growth,"locus YLR262C, strain YPT6, hits give low values",1.05
same,normalized growth,"locus YLR268W, strain sec22, hits give low values",0.921
same,normalized growth,"locus YLR320W, strain mms22, hits give low values",0.945
same,normalized growth,"locus YLR330W, strain CHS5, hits give low values",0.963
same,normalized growth,"locus YLR342W, strain FKS1, hits give low values",0.99
same,normalized growth,"locus YLR357W, strain rsc2, hits give low values",1.06
same,normalized growth,"locus YLR370C, strain arc18, hits give low values",0.988
same,normalized growth,"locus YLR371W, strain rom2, hits give low values",0.84 (active)
same,normalized growth,"locus YLR384C, strain iki3, hits give low values",0.991
same,normalized growth,"locus YLR418C, strain cdc73, hits give low values",0.932
same,normalized growth,"locus YML016C, strain PPZ1, hits give low values",0.948
same,normalized growth,"locus YML032C, strain rad52, hits give low values",0.951
same,normalized growth,"locus YML120C, strain ndi1, hits give low values",0.901 (active)
same,normalized growth,"locus YML124C, strain tub3, hits give low values",0.974
same,normalized growth,"locus YMR058W, strain fet3, hits give low values",0.921
same,normalized growth,"locus YMR078C, strain ctf18, hits give low values",0.969
same,normalized growth,"locus YMR125W, strain sto1, hits give low values",0.994
same,normalized growth,"locus YMR129W, hits give low values",0.986
same,normalized growth,"locus YMR205C, strain PFK2, hits give low values",0.913
same,normalized growth,"locus YMR223W, strain ubp8, hits give low values",0.974
same,normalized growth,"locus YMR231W, strain pep5, hits give low values",0.991
same,normalized growth,"locus YMR263W, strain SAP30, hits give low values",0.973
same,normalized growth,"locus YMR307W, strain GAS1, hits give low values",0.956
same,normalized growth,"locus YNL067W, strain RPL9B, hits give low values",0.999
same,normalized growth,"locus YNL071W, strain lat1, hits give low values",0.915 (active)
same,normalized growth,"locus YNL128W, strain TEP1, hits give low values",0.932
same,normalized growth,"locus YNL153C, strain GIM3, hits give low values",0.947
same,normalized growth,"locus YNL183C, strain NPR1, hits give low values",0.939
same,normalized growth,"locus YNL209W, strain ssb2, hits give low values",0.958
same,normalized growth,"locus YNL233W, strain BNI4, hits give low values",0.946
same,normalized growth,"locus YNL248C, strain rpa49, hits give low values",0.849 (active)
same,normalized growth,"locus YNL250W, strain rad50, hits give low values",0.988
same,normalized growth,"locus YNL271C, strain bni1, hits give low values",0.983
same,normalized growth,"locus YNL298W, strain CLA4, hits give low values",0.929
same,normalized growth,"locus YNL307C, strain MCK1, hits give low values",0.949
same,normalized growth,"locus YNL322C, strain KRE1 (second series), hits give low values",0.986
same,normalized growth,"locus YNR049C, strain mso1, hits give low values",0.993
same,normalized growth,"locus YNR052C, strain pop2, hits give low values",1
same,normalized growth,"locus YOL006C, strain TOP1, hits give low values",0.691
same,normalized growth,"locus YOL012C, strain htz1",0.85
same,normalized growth,"locus YOL147C, strain pex11, hits give low values",0.984
same,normalized growth,"locus YOR001W, strain rrp6, hits give low values",0.978
same,normalized growth,"locus YOR061W, strain CKA2, hits give low values",0.931
same,normalized growth,"locus YOR069W, strain VPS5, hits give low values",0.994
same,normalized growth,"locus YOR070C, strain gyp1, hits give low values",0.951
same,normalized growth,"locus YOR080W, strain dia2, hits give low values",0.992
same,normalized growth,"locus YOR083W, strain WHI5, hits give low values",0.943
same,normalized growth,"locus YOR106W, strain vam3, hits give low values",0.875
same,normalized growth,"locus YOR136W, strain idh2, hits give low values",0.959
same,normalized growth,"locus YOR144C, strain elg1, hits give low values",0.969
same,normalized growth,"locus YOR184W, strain ser1, hits give low values",0.871 (active)
same,normalized growth,"locus YOR231W, strain MKK1, hits give low values",0.962
same,normalized growth,"locus YOR265W, strain rbl2, hits give low values",0.979
same,normalized growth,"locus YOR270C, strain vph1, hits give low values",0.815
same,normalized growth,"locus YOR290C, strain snf2, hits give low values",0.876
same,normalized growth,"locus YOR316C, strain cot1, hits give low values",0.948
same,normalized growth,"locus YPL051W, strain arl3, hits give low values",0.928
same,normalized growth,"locus YPL055C, strain LGE1, hits give low values",0.868
same,normalized growth,"locus YPL078C, strain atp4, hits give low values",0.882 (active)
same,normalized growth,"locus YPL106C, strain sse1, hits give low values",0.832 (active)
same,normalized growth,"locus YPL240C, strain hsp82, hits give low values",0.939
same,normalized growth,"locus YPL241C, strain CIN2, hits give low values",0.993
same,normalized growth,"locus YPL256C, strain CLN2, hits give low values",1.08
same,normalized growth,"locus YPR119W, strain clb2, hits give low values",0.997
same,normalized growth,"locus YPR141C, strain kar3, hits give low values",0.98
same,normalized growth,"locus YPR163C, strain tif3, hits give low values",0.948
same,normalized growth,"locus YPR167C, strain met16, hits give low values",0.983
same,normalized growth,"strain wtn01, hits give low values",0.91
